Compound activity from PubChem BioAssay.
D2 ag-1 = human D2 receptor agonism in beta-arrestin assay | P14416 | DiscoveRx PathHunter D2 beta-arrestin, luminescence, 90 min; 100% = 57 uM dopamine signal | activation, % (no concentration beside the values) | 0.084% of 360,000 active; in the data active = activation above about 40%; inconclusive = between about 15% and that limit
Target sequence (P14416 whole entry, looked up): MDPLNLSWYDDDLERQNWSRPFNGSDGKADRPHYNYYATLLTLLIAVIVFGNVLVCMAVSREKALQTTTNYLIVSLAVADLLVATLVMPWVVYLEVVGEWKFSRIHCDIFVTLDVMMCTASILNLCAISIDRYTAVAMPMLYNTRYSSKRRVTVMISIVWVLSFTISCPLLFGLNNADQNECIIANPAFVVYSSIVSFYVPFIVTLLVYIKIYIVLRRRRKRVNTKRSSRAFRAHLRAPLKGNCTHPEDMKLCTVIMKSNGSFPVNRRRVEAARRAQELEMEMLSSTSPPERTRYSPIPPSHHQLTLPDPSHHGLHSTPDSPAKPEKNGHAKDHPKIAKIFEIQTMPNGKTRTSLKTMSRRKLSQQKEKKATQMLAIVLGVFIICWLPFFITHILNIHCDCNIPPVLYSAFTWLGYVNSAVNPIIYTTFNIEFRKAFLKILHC
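DiscoveRx PathHunter D2 beta-arrestin cells (2,100/well) attached overnight, then compound-stimulated 90 min at 37 C in HBSS/10 mM HEPES/0.1% Tween-20 buffer; beta-galactosidase complementation read by luminescence after 1 h at ambient temperature. Dopamine 57 uM final (EC100) as control.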
D2 antagonist = antagonizes the human D2 dopamine receptor | HEK293 TREx D2 cells, calcium flux, dopamine EC80 | inhibition, % at 10 µM | 2% of 340,000 active | AID 485344; in the data active = inhibition above about 30%; inactive = below that, where a call was filed
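Cells plated overnight at 30 C with tetracycline; no-wash calcium dye, 30–90 min RT; 10 s baseline; compound pinned; 180 s read; EC80 dopamine added; another 180 s read.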
D2 PAM-1 = potentiates the human D2 dopamine receptor allosterically; P14416; DiscoveRx D2 beta-arrestin cells, luminescence, 90 min; 100% = 57 uM dopamine signal; potentiation, % (no concentration beside the values); 0.23% of 360,000 active; in the data active = potentiation above about 50%; inconclusive = mostly about 30% to 49%
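D2 cells co-treated with compound plus 50 nM dopamine (EC20) for 90 min at 37 deg C to detect potentiation. Beta-arrestin recruitment was read as enzyme-fragment luminescence after 1 h at ambient temperature. Full response was set by 57 uM dopamine.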
D2 PAM-2 = D2 dopamine receptor (human) potentiation | P14416 | HEK293 T-REx D2, calcium flux, EC20 dopamine potentiation | potentiation, % at 10 µM | 0.34% of 340,000 active | AID 485347;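 active = potentiation over 3 SD above the plate norm, cut at about 30% in these data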
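Potentiation of an EC20 dopamine calcium response measured kinetically over 180 s, after a preceding 180 s compound-only read flagging agonists. Cells: inducible Hek293 Trex D2 line, 4000/well, cultured overnight at 30 C before dye loading.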
D2 ag-2 = D2 dopamine receptor (human) agonism. P14416. activation, % at 2 µM. AID 485358. HEK293 T-REx D2 cells, calcium flux agonist mode. 0.53% of 340,000 active;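 active = activation over 3 SD above normal in the single-dose calcium agonist read, cut at about 30% in these data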
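Tetracycline-induced HEK293 Trex cells with D2 receptor force-coupled to calcium signaling, plated overnight at 30 C and loaded with no-wash calcium dye. Calcium flux read kinetically for 180 s after compound addition; responses flag agonists.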
Each line names hits and unclear results; the compound was inactive in the other large screens; ! = not active in a repeat. Sampled rows, rich in hits. Any-hit rate of the full collection: about 2.4%.

NC(=O)CC(NC(=O)Cc1cccc2ccccc12)c1ccc(NC2CCN(Cc3ccccc3)CC2)c([N+](=O)[O-])c1 (configuration not stated)	D2 antagonist 32
c1ccc(COc2ccccc2CNC23CC4CC(CC(C4)C2)C3)cc1	none
Cc1c(Cl)cccc1NC(=O)CCS(=O)(=O)c1ccc2c(c1)CC(=O)N2C	none (no result: D2 ag-1, D2 antagonist, D2 PAM-1)
COc1cc(-c2nc(-c3ccc(C)nc3OC)no2)cc(OC)c1OC	none (no result: D2 ag-1, D2 PAM-1)
Cc1ccc(NS(=O)(=O)c2ccc(OCC(=O)Nc3cccc([N+](=O)[O-])c3)c(C)c2)cc1	none
COc1ccc(CN2CCC(C(N)=O)CC2)cc1OCc1ccccc1	none
CC(C)(C)NC(=O)NC(=O)CN1CCc2ccccc21	none
CC(=O)c1cccc(NS(=O)(=O)c2cc(-c3onc(C)c3C)ccc2C)c1	none (no result: D2 ag-1, D2 antagonist, D2 PAM-1)
CCCn1c(SCC(=O)c2ccc3c(c2)OCCO3)nc2c1c(=O)n(C)c(=O)n2C	D2 antagonist 31
CN(C(=O)Cn1c(=O)n(CCC(=O)NCc2ccc3c(c2)OCO3)c(=O)c2sccc21)c1ccccc1	none (no result: D2 ag-1, D2 antagonist, D2 PAM-1, D2 PAM-2)
COc1ccc(NC(=O)C(=O)NCC2CCCN2S(=O)(=O)c2cccs2)cc1 (configuration not stated)	none
Brc1cccc(-c2nc3ccc(Br)cn3c2Cc2ccccc2)c1	none (no result: D2 antagonist, D2 PAM-2, D2 ag-2)
Cc1nn(C)c(C)c1N1C(=O)c2cccc3c(N)ccc(c23)C1=O	D2 ag-2 115
O=c1oc2c(CN3CCCCCC3)c(O)ccc2cc1-c1nc2ccccc2[nH]1	D2 ag-2 77 (no result: D2 ag-1, D2 PAM-1)
O=C(Cc1ccc(Cl)cc1)Nc1ccc2oc(-c3ccccc3)nc2c1	none (no result: D2 ag-1, D2 antagonist, D2 PAM-1)
Cc1cccc(NC2=C/C(=N/S(=O)(=O)c3cccs3)c3ccccc3C2=O)c1	D2 ag-1 inconclusive, D2 PAM-1 96
O=C1CC(C(=O)Nc2ccc(F)c(Cl)c2)N=C(N2CCCCC2)N1 (configuration not stated)	D2 antagonist 30.3
CCOc1ccc2c(c1)c(C(C)=O)c(C)n2-c1ccccc1	D2 ag-2 40
CC(C)C(=O)NCCSc1c[nH]c2ccccc12	D2 antagonist 31.1
Cc1c(C)n(Cc2ccccc2)c2ccc(C(=O)NCCc3ccccc3Cl)cc12	none (no result: D2 ag-1, D2 antagonist, D2 PAM-1, D2 ag-2)
CCOC(=O)C1CCCN(CC(O)COc2ccccc2C(C)=O)C1 (configuration not stated)	none
C=CC[C@@H](CC(=O)NCCO)C(=O)N[C@H](C)COC(=O)[C@@H](CC=C)Cc1ccc(F)cc1	none (no result: D2 antagonist, D2 PAM-2, D2 ag-2)
Cc1cccc([N+](=O)[O-])c1NC(=O)COC(=O)C1CC2CCCC(C1)C2=O (configuration not stated)	none
O=C(Nc1ccccc1C(=O)Nc1ccccc1)c1cccs1	none (no result: D2 PAM-2)
O=C1COc2ccc(C(=O)COC(=O)c3ccc([N+](=O)[O-])cc3Cl)cc2N1	D2 ag-1 inconclusive, D2 PAM-1 51
CCOC(=O)c1c(C)[nH]c(C)c1S(=O)(=O)NCC1CCN(Cc2cccc(F)c2)CC1	D2 antagonist 73.9
CC(C)CNC(=O)N1CCN(S(=O)(=O)c2ccc3c(ccn3C)c2)CC1	none (no result: D2 ag-1, D2 antagonist, D2 PAM-1)
O=C(N/N=C\c1c(O)ccc2ccccc12)c1cncc(Br)c1	D2 ag-2 66
CCCS(=O)(=O)N1CCCC(C(=O)NCCCN2CCN(c3ccccc3F)CC2)C1 (configuration not stated)	D2 antagonist 38.1, D2 ag-2 68.7
COc1ccc(-n2cc(CNCCc3cscn3)c(-c3ccccc3Cl)n2)cc1	D2 antagonist 48
COc1ccc(C(CNC(=O)c2cc3ccccc3o2)N2CCCC2)cc1 (configuration not stated)	D2 antagonist 79
Cc1oc2ncn(C)c(=O)c2c1C(=O)NCc1ccccc1	none (no result: D2 ag-1, D2 antagonist, D2 PAM-1)
CCCOc1ccc(C(=O)NCC(c2cccs2)N(C)C)cc1 (configuration not stated)	none
CC(=O)Nc1ccc(Nc2c3c4c(cccc4n(C)c2=O)C(=O)c2ccccc2-3)cc1	none
CCOc1ccc(CCNCc2c(C(=O)O)n(Cc3ccc(C)cc3)c3cc(OC)ccc23)cc1	none (no result: D2 ag-1, D2 antagonist, D2 PAM-1, D2 PAM-2)
C=C(C)Cn1c2ccc(NC(=S)NCc3ccccc3F)cc2c(=O)n1C	D2 ag-1 103 (no result: D2 antagonist, D2 PAM-2, D2 ag-2)
Cc1cc(C)cc(NC(=O)C2CCCN(c3ncccn3)C2)c1 (configuration not stated)	D2 antagonist 50.1
Nc1nonc1-n1nnc(C(=O)N/N=C/c2cccc(Cl)c2)c1-c1ccc2c(c1)OCO2	none
CCOC(=O)CNC=C(C(=O)OCC)C(=O)OCC	none
COc1cccc(CN(C)CCCn2cnc3c(SC)ncnc32)c1	none (no result: D2 antagonist, D2 PAM-2, D2 ag-2)
COc1cc(OC)cc(C(=O)Nc2ccc(-n3cnnn3)c(C)c2)c1	D2 antagonist 38
CCC(C)N1CC23C=CC(O2)C(C(=O)OC)C3C1=O (configuration not stated)	D2 antagonist 30.5
Cc1ccc(-c2ccc(CN3C(C)C(=O)N(Cc4cn(Cc5ccco5)nn4)CCS3(=O)=O)cc2)c(C)c1 (configuration not stated)	none (no result: D2 antagonist, D2 PAM-2, D2 ag-2)
Cn1c(N2CCOCC2)c(/C=N/OC(=O)c2ccc(F)cc2)c2ccccc21	D2 ag-1 inconclusive, D2 PAM-1 141.2
Cc1oc(-c2ccccc2Cl)nc1CSc1nc2c(c(=O)[nH]1)CCC2	D2 antagonist 35
CC1=C(C(=O)N(C)C)CC(CC(=O)NC(c2ccccc2)c2ccccc2)C(=O)N1CCC1=CCCCC1 (configuration not stated)	none (no result: D2 antagonist, D2 PAM-2, D2 ag-2)
Cc1ccc(C(=O)NCC(c2ccco2)N2CCCCC2)s1 (configuration not stated)	D2 antagonist 36
COc1ccc(OCCN2CCN(S(=O)(=O)c3ccccc3C(F)(F)F)CC2)cc1	none
CC(C(=O)Nc1ccc(N2CCOCC2)cc1)N1C(=O)c2ccccc2C1=O (configuration not stated)	none
Cc1ccc(OCCC(=O)OCC(=O)N2CCN(S(=O)(=O)c3ccc(C)cc3C)CC2)cc1	none
COc1ccc(-c2cc3ccccc3n2CC(O)CN2CCC(C)CC2)cc1 (configuration not stated)	D2 antagonist 81.3
COC(=O)COc1ccc2oc(=O)cc(-c3cc4cccc(OC)c4o3)c2c1	D2 antagonist 46
O=C(O)c1nn(CCOc2ccc(Br)cc2)c(=O)c2ccccc12	none
CCOc1ccc(C(=O)CN2C(=O)NC3(CCCCCC3)C2=O)cc1	none
O=C(Cc1ccccc1[N+](=O)[O-])NCc1ccc(Cl)cc1Cl	D2 antagonist 32.9
OC[C@@H]1CN(Cc2ccccc2)C[C@H](n2cnc3c(NC4CCCC4)ncnc32)O1	none (no result: D2 antagonist, D2 PAM-2, D2 ag-2)
CCc1cc(C(=O)OC)c(NC(=O)CC2SC(=NC)N(C)C2=O)s1 (configuration not stated)	D2 antagonist 63.4
O=C(NCc1ccccc1)c1ccc2c(c1)C(=O)N(CC1CCCO1)C2=O (configuration not stated)	D2 antagonist 31
Cc1ccc(-c2nc(CSCC(=O)N3CCN(c4ccccn4)CC3)c(C)o2)cc1	D2 ag-2 37
CCOc1ccc(CCNC(=O)c2sc3nc4n(c(=O)c3c2C)CCC4)cc1OCC	D2 antagonist 30
COc1ccc(-c2nnc(NC(=O)c3ccc(F)cc3)o2)cc1	D2 antagonist 34
O=C(Cn1cnc2c(nnn2Cc2ccc(F)cc2)c1=O)Nc1cccc(F)c1	D2 antagonist 37.0
CC(NC(=O)Nc1ccc(O)cc1)(C(F)(F)F)C(F)(F)F	D2 PAM-1 117.8
CC(=O)Nc1cc(-c2ccccc2)ccc1O	none
